Assay outcomes deposited in PubChem BioAssay by several laboratories.
Shown are actives, neighbours in structure and some others; about 2.5% of the full set was active somewhere.
TROY NFkB inh – blocks TROY-dependent signaling in reporter cells; Q293 LMP1-TROYcd NF-kB luciferase reporter, 4 h; inhibition, % at 10 µM; hit rate 0.98% among 360,000; AID 1347056;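 active = compounds whose plate-normalised and pattern-corrected inhibition of the luciferase reporter signal at the single screening dose is 50% or more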
EWS-Fli inh – inhibitors of EWS/Fli oncoprotein transcriptional activity. A673 NR0B1-luciferase reporter, viability-normalised. AID 651661. inhibition, % at 12.6 µM. hit rate 0.67% among 350,000;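 active = mean inhibition of at least 50% after viability correction, with every replicate also passing that limit; inconclusive = mean reaches 50% but only one of two replicates passes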;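 note: firefly luciferase signal divided by Alamar Blue viability fluorescence both relative to DMSO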
TWEAK-Fn14 inh – TWEAK-Fn14 signaling inhibition. TWEAK-stimulated Fn14 reporter cells, luciferase luminescence, 8 h. inhibition, % at 10 µM. hit rate 2% among 360,000. AID 1159606; in the data active = inhibition above about 50%
LGR2 antag – blocks bursicon-induced cAMP signaling via Drosophila LGR2. HEK293 LGR2, CRE-luciferase, bursicon-stimulated, 4 h. inhibition, % at 9.99 µM. hit rate 0.35% among 380,000;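 active = drop in luminescence signal, shown as inhibition above about 50% in the replicate tests, limit read from the data, passing the limit was not always enough; inconclusive = probably only some replicates passing the limit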;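 note: agonist challenge used bursicon conditioned medium at about half maximal strength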
EBV LMP1 NFkB – Epstein-Barr LMP1 NF-kappaB reporter inhibition; LMP1-induced NF-kappaB luciferase reporter cells, luminescence; inhibition, % at 12.5 µM; hit rate 0.69% among 350,000; AID 504558; in the data active = inhibition above about 41%; inconclusive = no clear call, values can overlap the other calls
Hits are given with their value; - = inactive; ? = inconclusive; . = no result shown.

SMILES | TROY NFkB inh | EWS-Fli inh | TWEAK-Fn14 inh | LGR2 antag | EBV LMP1 NFkB
Cc1cc(C)c(NC(=O)CN(C)CC(=O)Nc2cccc(S(=O)(=O)N(C)c3ccccc3)c2)c(C)c1 | - | - | 53 | - | -
CCOc1ccc(-c2nc(CSCC(=O)NCc3ccco3)c(C)o2)cc1 | - | . | 65 | . | 60
COc1cc(/C=N/NC(=O)c2nc(-c3ccccc3)n(-c3ccccc3)n2)ccc1O | - | . | - | - | -
COc1ccc(-c2cnc3c(c2)C(=O)N([C@H](C)CO)C[C@@H](C)[C@@H](CN(C)C(=O)CN(C)C)O3)cc1 | . | - | . | - | .
CC(=O)N1CCC(Nc2ccc(C)cc2)CC1 | - | - | - | - | -
O=Nc1c(O)c2ccccc2c2ccccc12 | - | - | 98 | 82 | -
Cc1ccc(C(=O)Nn2c(N)c(S(=O)(=O)c3ccc(C)cc3)c3nc4ccccc4nc32)cc1 | - | . | - | . | -
N#CCC(=O)NNC(=S)Nc1ccccc1C(F)(F)F | - | - | 65 | - | -
Cc1ccc2c(Cl)cc(Cl)c(OCC(=O)OCC(=O)Nc3ccc(C#N)cc3)c2n1 | - | - | - | . | -
CC(=O)Nc1ccc(/C=N/Nc2nc3ccccc3s2)cc1 | - | - | - | - | -
C[C@@H]1CN([C@@H](C)CO)C(=O)Cc2cc(NC(=O)c3ccncc3)ccc2O[C@@H]1CN(C)S(=O)(=O)c1ccccc1 | . | - | . | - | .
COc1ccc(NC(=O)Nc2ccc3c(c2)CC(=O)N([C@H](C)CO)C[C@H](C)[C@H](CN(C)S(=O)(=O)c2ccc(F)cc2)O3)cc1 | . | - | . | - | .
O=C(Oc1ccc(N(C(=O)c2ccncc2)S(=O)(=O)c2cccs2)cc1)c1ccncc1 | - | - | - | - | -
Cn1c(N2CCN(c3ccccn3)CC2)nc2c1c(=O)n(Cc1ccc(Cl)cc1)c(=O)n2C | 53.9 | . | 52.3 | . | -
Cc1ccc(-c2csc(Nc3ccccn3)n2)cc1 | - | - | 82 | 81 | -
NNC(=O)c1[nH]c2ccc([N+](=O)[O-])cc2c1-c1ccccc1 | - | - | - | - | -
Cc1c(C(=O)NCC2COc3ccccc3O2)oc2ccc(S(=O)(=O)N3CCOCC3)cc12 (stereo not given) | - | . | 57.4 | . | -
CN(C)c1ccc(CC(=O)N2CCCC(c3cc(C(=O)Nc4ccc(C(C)(C)C)cc4)no3)C2)cc1 (stereo not given) | - | - | 79.2 | - | .
COc1ccc(NC(=O)c2ccccc2SC)cc1OC | - | . | - | - | -
Cc1onc(-c2c(F)cccc2Cl)c1C(=O)Nc1ccc(S(=O)(=O)N2CCOCC2)cc1 | - | - | - | - | -
COc1ccc(NC(=O)CN2C(=O)NC3(CCCC3)C2=O)c(OC)c1 | - | - | 81 | - | -
C[C@@H]1C[C@@H]2OC(=O)[C@]3(C)[C@H]2[C@@H](OC3(C)O)[C@]2(C)C(=O)C=C[C@H]12 (stereo not given in full) | - | - | - | - | -
Cc1ccccc1-c1ccc([C@@H]2[C@H](CO)N3CCCCN(C(=O)Nc4cccc(F)c4)C[C@@H]23)cc1 | . | 61 | . | - | .
CCCCN(CC)CCCNC(=O)c1cn(CC)c2ccc(S(=O)(=O)N3CCc4ccccc4C3)cc2c1=O | - | - | - | 85.3 | -
COc1ccccc1N(C(C)=O)C1=C(Cl)C(=O)c2ccccc2C1=O | - | 56.0 | - | ? | ?
SMILES | TROY NFkB inh | EWS-Fli inh | TWEAK-Fn14 inh | LGR2 antag | EBV LMP1 NFkB
COCC(=O)Nc1ccc2c(c1)C(=O)N(C)[C@H]1CC[C@@H](CC(=O)NCc3ccccc3Cl)O[C@H]1CO2 | . | - | . | - | .
Cc1noc(C)c1NC(=O)N(C)C[C@@H]1Oc2ccc(NC(=O)Nc3cccc4ccccc34)cc2CC(=O)N([C@H](C)CO)C[C@H]1C | . | - | . | - | .
CC(=O)NNc1nc2ccccc2s1 | 83 | . | 89 | . | -
Cc1ccc(S(=O)(=O)N(C)C[C@@H]2Oc3ccc(NC(=O)Nc4ccc(F)cc4)cc3CC(=O)N([C@H](C)CO)C[C@@H]2C)cc1 | . | 63 | . | - | .
C/C=C/c1ccc([C@@H]2[C@@H](CO)N3C(=O)CN(S(=O)(=O)c4ccccc4)C[C@H]23)cc1 | . | - | . | - | .
O=C(Nc1cnc2ccccc2c1)c1ccco1 | - | . | 57.4 | . | -
CC(C)(C)OC(=O)N/N=C\c1ccc([N+](=O)[O-])s1 | 66 | - | 91 | - | -
CCNC(=O)[C@H]1[C@H](CO)[C@H]2Cn3c(ccc(-c4ccncc4)c3=O)[C@@H]1N2CC1CC1 | . | - | . | - | .
O=C(Cn1cc(/C=C\[N+](=O)[O-])c2ccccc21)Nc1ccccc1 | - | - | - | 67.1 | -
CC(NC(=O)CSc1nc2ccc(N)cc2s1)c1ccccc1 (stereo not given) | 52 | - | - | . | -
N#C[C@@H]1[C@H](c2ccccc2-c2ccccc2F)[C@H](CO)N1C(=O)Cc1ccccc1 | . | - | . | - | .
Cc1ccc(-c2ccnc3c(Cl)c(C)nn23)cc1 | - | - | - | - | -
Nc1ccc(OC(=O)Nc2ccc(O)cc2)cc1 | - | - | 66 | - | -
c1ccc2nc(-c3nc4ccccc4[nH]3)ccc2c1 | - | . | 82.2 | . | -
